LAP4 TOR yeast – alters LAP4-GFP fluorescence in TOR pathway yeast screen | S. cerevisiae LAP4-GFP multiplex, flow cytometry GFP, 3 h; median GFP as percent of DMSO wells | GFP response vs DMSO, % at 10 µM | hit rate 0.34% among 320,000;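 active means GFP response vs DMSO above a set limit, about the screen mean plus 3 SD, cut at about 150% in these data; inconclusive means under 70 cell events counted for the yeast strain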
CIT2-GFP yeast – yeast TOR pathway CIT2-GFP modulation | S. cerevisiae CIT2-GFP strain, flow cytometry, 3 h; 100 means same as DMSO wells | GFP response vs DMSO, % at 10 µM | hit rate 0.065% among 320,000;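 active means GFP response relative to DMSO above a set limit, near the screen mean plus 3 SD, cut at about 150% in these data; inconclusive means Fewer than 70 cells measured for a yeast strain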;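 further: ratio of well median GFP fluorescence to mean of DMSO wells on the plate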
AGP1-GFP MLPCN – modulators of TOR pathway AGP1-GFP in S. cerevisiae | hit rate 0.02% among 320,000 | S. cerevisiae AGP1-GFP multiplex flow cytometry, 3 h; GFP as percent of DMSO wells | GFP response vs DMSO, % at 10 µM;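 active means GFP response relative to DMSO above a set limit, near screen average plus 3 SD, cut at about 150% in these data; inconclusive means fewer than 70 cells counted for the yeast strain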;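 further: median GFP channel fluorescence of the gated AGP1 strain per well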
RPL19A-GFP yeast – modulators of TOR pathway RPL19A-GFP in S. cerevisiae. S. cerevisiae RPL19A-GFP strain, flow cytometry, 3 h; active compounds read low. percent response vs DMSO, % at 10 µM. hit rate 0.3% among 330,000. AID 2025;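 active means percent response vs DMSO below 50%; inconclusive means fewer than 70 events counted for the yeast strain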;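 further: median channel GFP fluorescence of the barcoded RPL19A-GFP strain; ratio of sample median GFP to plate DMSO average so 100% = DMSO; lower means less RPL19A-GFP as with rapamycin TOR inhibition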
MEP2-GFP yeast – modulators of TOR pathway MEP2-GFP in S. cerevisiae. AID 2016. GFP response vs DMSO, % at 10 µM. hit rate 0.51% among 330,000. S. cerevisiae MEP2-GFP strain, flow cytometry GFP, 3 h; 100% = DMSO control level;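 active means GFP response versus DMSO above a set limit, roughly screen mean plus 3 SD, cut at about 180% in these data; inconclusive means fewer than 70 cells counted for a yeast strain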;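 further: median GFP fluorescence of the barcode-gated MEP2-GFP cells per well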
Numbers without * were called inactive; ? = inconclusive; [ ] = another dose, or the depositor's remark. Hits are enriched below; roughly 0.92% of the tested compounds scored in any of these assays.

SMILES	LAP4 TOR yeast	CIT2-GFP yeast	AGP1-GFP MLPCN	RPL19A-GFP yeast	MEP2-GFP yeast
CCCn1cc(S(=O)(=O)CC(=O)Nc2ccc(OCC)cc2)c2ccccc21	88.3	?	24.0	58.9	505.5*[may fluoresce violet]
O=C(Nc1cccc(Cl)c1)C1COc2ccccc2O1 (configuration not stated)	97.0	98.6	97.5	102.6	111.5
COc1ccc(NC(=O)C2CCN(S(=O)(=O)c3ccc(OC)c(OC)c3)CC2)c(OC)c1	95.9	96.0	85.0	85.0	179.1*
O=C(NCCCSc1ccccc1)c1cc(Br)ccc1O	153.6*	99.1	84.0	106.8	109.8
Cc1ccc(-c2nn(C(C)(C)C)c3ncnc(NS(=O)(=O)c4ccc([N+](=O)[O-])cc4)c23)cc1	119.6	99.9	103.9	95.5	100.8
COCC(C)OC(=O)/C(C#N)=C\c1coc2ccc(C)cc2c1=O (configuration not stated)	138.8	?	28.9	88.9	302.9*[may fluoresce violet]
COc1ccc(CN(C)C(=O)c2ccc3c(=O)n4c(nc3c2)CCC4)cc1	96.3	94.5	94.8	98.7	95.0
O=C(OCC(=O)N1CCCCCC1)c1ccccc1Br	110.2	99.6	106.2	107.9	108.8
C[C@]12CC[C@H]3C(=CCc4cc(O)ccc43)[C@@H]1CCC2=O	156.9*	78.4	88.4	102.9	105.4
Cc1ccc(Cn2ccc(=O)c(OCc3ccccc3)c2C)cc1	91.7	?	104.0	96.6	234.3*[may fluoresce violet]
O=C(O)c1nn(-c2ccccc2C(F)(F)F)cc1O	94.6	105.0	99.5	97.6	93.4
CC(=O)Nc1nnc(S(=O)(=O)N2CCN(c3ccc(Cl)cc3[N+](=O)[O-])CC2)s1	105.9	105.0	105.4	106.3	112.6
Cc1cc(OCc2cc(C(=O)N(C)C3CCOC3)no2)cc(C)c1Cl (configuration not stated)	84.1	?	?	27.2*[may fluoresce violet]	120.8
COc1ccc(N2CCN(C(=O)CCc3nnc4ccc(N5CCCC5)nn34)CC2)cc1	104.1	126.6	70.5	69.0	189.7*
CCn1c(SCC(=O)N2CCCCC2C)nc2c1c(=O)n(C)c(=O)n2C (configuration not stated)	80.7	?	?	49.0*[may fluoresce violet]	?
O=C(c1ccccc1)N1CN2CN(C(=O)c3ccccc3)CC([N+](=O)[O-])(C2)C1	99.0	101.8	102.7	102.5	101.8
COc1cccc(/C=N/NC(=O)c2ccoc2C)c1	103.9	?	?	62.0	322.4*[may fluoresce violet]
Cc1cc(=O)c(C(=O)O)nn1-c1ccccc1C(F)(F)F	96.5	105.3	108.5	106.5	106.2
COc1cccc2c1Oc1ncccc1N(C(=O)CCC(=O)NCc1ccc(C)cc1)C2	94.0	91.1	100.2	93.1	91.8
CCOC(=O)Cc1csc(NC(=O)CSc2nnc(-c3ccc(C)cc3)o2)n1	163.3*	144.7	110.5	102.8	205.7*
Cc1ccc(/C=C2\SC(=S)N(CCC(=O)NNC(=O)c3ccc(O)cc3)C2=O)cc1	102.2	100.6	109.5	102.9	106.0
O=C(OCCCOC(=O)c1ccc(Br)o1)c1ccc(Br)o1	158.2*	78.5	107.6	100.9	107.3
CCC(=O)Nc1nnc(S(=O)(=O)N(CC)c2cc(C)cc(C)c2)s1	101.0	102.0	110.7	115.6	110.9
CCOc1cc(/C=C2\SC(=NC)N(C)C2=O)c(Br)cc1OC(C)=O	75.9	?	?	40.8*[may fluoresce violet]	197.4*[may fluoresce violet]
O=C(OC1CCOC1=O)c1ccc(S(=O)(=O)N2CCCCCC2)cc1 (configuration not stated)	74.5	?	?	62.9	177.9*[may fluoresce violet]
SMILES	LAP4 TOR yeast	CIT2-GFP yeast	AGP1-GFP MLPCN	RPL19A-GFP yeast	MEP2-GFP yeast
Cc1cccc(/N=C/c2c(O)ccc3oc4c(c23)CCCC4)n1	84.4	97.1	93.6	101.0	91.8
COc1ccc(-c2nnc(NC(=O)c3ccc([N+](=O)[O-])o3)o2)c(OC)c1	117.2	95.3	93.3	96.6	102.6
CCCCN(C(=O)CCCc1nc2ccccc2c(=O)[nH]1)c1c(N)n(CC(C)C)c(=O)[nH]c1=O	103.7	91.7	103.5	100.0	94.3
CCOC(=O)Oc1c(OC)cc(C(=O)O[C@@H]2C[C@@H]3CN4CCc5c([nH]c6cc(OC)ccc56)[C@H]4C[C@@H]3[C@H](C(=O)OC)[C@H]2OC)cc1OC	104.5	82.0	86.0	98.6	102.2
CC(=O)NC(c1cc(Cl)c2cccnc2c1O)C(C)C (configuration not stated)	99.7	90.9	95.3	95.1	84.8
COc1ccc(/C=N/NC(=O)c2cc3c(ccc4ccccc43)o2)cc1OC	70.2	93.1	90.4	106.0	98.1
Cc1cc(C)nc(/N=C(\N)N2CCCCC2)n1	89.7	105.7	99.8	102.5	99.0
COc1ccc(-c2cc3cc4c(cc3cn2)OCO4)cc1	104.5	88.1	99.6	95.7	97.9
COc1ccc2[nH]c3c(=O)n(CCCCCC(=O)NCCC(C)C)c(=S)[nH]c3c2c1	100.2	89.6	80.8	99.2	65.8
Cc1ccc(C(=O)COC(=O)CNC(=O)c2ccccc2)s1	105.4	99.5	98.6	100.5	101.6
S=C(NCCCN1CCOCC1)NCCCN1CCOCC1	108.1	89.9	100.0	95.9	94.2
CN=C1c2c(-c3ccccc3)c3cc(OC)ccc3n2CCN1C	77.6	?	?	56.8	235.7*[may fluoresce violet]
CCN(CC)CCn1c(N)nc2ccccc21	71.0	?	27.4	88.6	317.2*[may fluoresce violet]
COc1ccc(NC(=O)CC(=O)Nc2ccc(OC)cc2OC)c(OC)c1	103.5	105.4	105.1	102.7	104.8
Cc1cc(C)cc(Oc2nc3ccccn3c(=O)c2/C=C(\C#N)C(=O)NC2CCS(=O)(=O)C2)c1 (configuration not stated)	95.4	?	?	52.3	627.5*[may fluoresce violet]
CCCC(=O)Nc1cccc(NC(=O)c2ccccc2Br)c1	95.6	?	?	34.0*[may fluoresce violet]	286.4*[may fluoresce violet]
CCN1/C(=C/C=C/C=C/c2sc3ccccc3[n+]2CC)Sc2ccccc21	?	109.4	35.8	?	265.3*[may fluoresce red]
COc1ccc(Cl)cc1NS(=O)(=O)c1ccc(OC)c(OC)c1	101.1	?	?	19.5*[may fluoresce violet]	208.7*[may fluoresce violet]
COC(=O)c1sc(-c2ccc(C(C)(C)C)cc2)cc1NC(=O)CCC(=O)O	68.6	86.2	19.6	39.7*	118.0
O=C(CSc1nnc(-c2ccccn2)n1Cc1ccccc1)N1CCOCC1	167.1*	130.8	124.1	82.3	510.9*
CCC[C@@H]1CCCO[C@@](C(=O)NCCN2CCOCC2)(C(F)(F)F)C1	110.3	92.6	91.8	99.5	94.9
O=C(NCc1cccc(F)c1)C1CCN(C(=O)c2sccc2-n2cccc2)CC1	98.6	102.2	102.2	101.4	104.5
O=C(Nc1ccc(Cn2nnc3ccccc32)cc1)c1ccco1	77.5	?	?	14.4*[may fluoresce violet]	293.8*[may fluoresce violet]
